In PubChem BioAssay AID1224855 (National Center for Advancing Translational Sciences (NCATS), 2016):
Results filed as inconclusive are left out. Unmarked numbers belong to inactive results. The source made the active and inactive calls. Calls come from the whole dose curve; as a rule, active = well fitted inhibition curve with a large enough effect; inconclusive = small, poorly fitted or top-dose-only effect; inactive = no such curve, though single readings can be large or run the other way.

Test: Confirmation assay for measurement of the activity of small molecule inhibitors on Zika virus induced Caspase-3 activity in human iPSC derived neural progenitor cells (hNPCs)
Settings: hNPC ZIKV-induced caspase-3/7, Caspase-Glo luminescence, 6 h; series mostly up to 46.1 µM; activity, negative = inhibition: at the top concentration
Method in brief: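 Luminescence readout (Caspase-Glo 3/7, 30 min RT) of caspase activity in hNPCs after 6 h ZIKV infection (2 FFU/cell); compound added 1 h before virus. Normalized to uninfected and infected wells.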

Row | Structure (SMILES) | activity, negative = inhibition | Potency
1 | CC1=C(CO)C(=O)O[C@@H]([C@@H](C)[C@H]2CC[C@H]3[C@@H]4C[C@H]5O[C@]56[C@@H](O)C=CC(=O)[C@]6(C)[C@@H]4CC[C@]23C)C1 | -16.7% | –
2 | O=c1c2ccccc2nc2n1CCc1c-2[nH]c2ccccc12 | – | 4.35 µM (active)
3 | CC(=O)Oc1ccccc1C(=O)Nc1ncc([N+](=O)[O-])s1 | – | 1 µM (active)
4 | CC(C(=O)O)c1ccc(-c2ccccc2)c(F)c1 (centres undefined) | -7.07% | –
5 | CC(=O)OC(C)OC(=O)C(C)c1ccc(-c2ccccc2)c(F)c1 (centres undefined) | -22.6% | –
6 | O=C1NC(=O)C(=Cc2ccc(-c3ccc(F)cc3)o2)S1 | – | 9.75 µM (active)
7 | O=C(Nc1ccc(C(=O)O)c(O)c1)c1ccccc1 | – | 4.35 µM (active)
8 | CC1(C)Cc2c(sc(NC(=S)NC(=O)c3ccccc3)c2C(=O)O)CO1 | -14.5% | –
9 | CC(=NNC(=S)N1CCC1)c1ccccn1 | -10.5% | –
10 | CC(=O)Nc1ccc([C@H](C)C(=O)Nc2ncc(C(C)C)s2)cc1 | – | 17.3 µM (active)
11 | Nc1ccc(-c2ccc3ccccc3n2)cc1 | – | 3.88 µM (active)
12 | CCC(C(=O)O)c1ccc(N2Cc3ccccc3C2=O)cc1 (centres undefined) | – | 5.48 µM (active)
13 | C[C@H](NC(=O)C(=O)Nc1ccccc1C(C)(C)C)C(=O)N[C@@H](CC(=O)O)C(=O)COc1c(F)c(F)cc(F)c1F | – | 0.245 µM (active)
14 | Nc1ncnc2c1ncn2[C@@H]1O[C@@H](CO)[C@H](O)[C@H]1O | 2.2% [at 23.8 µM] | –
15 | Nc1ccc2c(c1)CN1C(=O)c3ccccc3C1=N2 | – | 1.9 µM (active)
16 | Cc1cccc(C#Cc2ccccc2)n1 | – | 3.46 µM (active)
17 | Cc1cc(O)c2c(c1)C(=O)c1cc(O)cc(O)c1C2=O | – | 1.95 µM (active)

Row | Structure (SMILES) | activity, negative = inhibition | Potency
18 | COc1ccnc2c1CCCCC2S(=O)c1nc2ccccc2[nH]1 (centres undefined) | 4.9% | –
19 | CN1CC(=O)N2C(Cc3c([nH]c4ccccc34)[C@H]2c2ccc3c(c2)OCO3)C1=O (some centres undefined) | 6.79% | –
20 | CC(C)(C)COc1ccc(-n2cc(C(=O)O)cn2)cc1C#N | – | 22.4 µM (active)
21 | Cc1c(C(=O)O)c(O)cc2c1C(=O)c1c(O)c([C@@H]3O[C@H](CO)[C@@H](O)[C@H](O)[C@H]3O)c(O)c(O)c1C2=O | 64.3% | –
22 | CC(C)(C)OC(=O)CN(Cc1ccc(Cl)cc1)Cc1ccc([N+](=O)[O-])s1 | 38.9% [at 88.3 µM] | –
23 | O=C(Oc1ccccc1)c1cccc(C(=O)Oc2ccccc2)c1 | – | 3.98 µM (active)
24 | COc1ccc2nc(NC(=O)Nc3ccccc3)sc2c1 | – | 8.69 µM (active)
25 | C[C@@H](O[C@H]1OCCN(Cc2n[nH]c(=O)[nH]2)[C@@H]1c1ccc(F)cc1)c1cc(C(F)(F)F)cc(C(F)(F)F)c1 | 31.4% | –
26 | COc1cccc(-c2ccc(NC(=O)C3=C(C(=O)O)CCC3)c(F)c2)c1 | – | 2.45 µM (active)
27 | O=C(Nc1ccc(OC(F)(F)F)cc1)c1sccc1NCc1ccnc2ccccc12 | – | 6.15 µM (active)
28 | O=C(O)CCC(=O)c1ccc(-c2ccccc2)cc1 | – | 19.5 µM (active)
29 | CC[C@@]1(O)C[C@H](O[C@H]2C[C@H](N(C)C)[C@H](O[C@H]3C[C@H](O)[C@H](O[C@H]4CCC(=O)[C@H](C)O4)[C@H](C)O3)[C@H](C)O2)c2c(cc3c(c2O)C(=O)c2c(O)cccc2C3=O)[C@@H]1C(=O)OC | 65.4% | –
30 | O=C(O)[C@H](CC(=O)N1C[C@@H]2CCCC[C@H]2C1)Cc1ccccc1 | -27.9% | –
31 | Cc1nc(-c2ccc(OCC(C)C)c(C#N)c2)sc1C(=O)O | – | 3.88 µM (active)
32 | CC(C)OC(=O)CCCC=CC[C@@H]1[C@H](C=C[C@@H](O)COc2cccc(C(F)(F)F)c2)[C@H](O)C[C@@H]1O | -13.3% | –
33 | CCCC(=O)OC[C@@H](OC(=O)CCC)[C@@H](OC(=O)CCC)[C@H](Cn1c2nc(=O)[nH]c(=O)c-2nc2cc(C)c(C)cc21)OC(=O)CCC | 23% | –
34 | CC[C@]1(O)C[C@H]2CN(CCc3c([nH]c4ccccc34)[C@@](C(=O)OC)(c3cc4c(cc3OC)N(C=O)[C@H]3[C@@](O)(C(=O)OC)[C@H](OC(C)=O)[C@]5(CC)C=CCN6CC[C@]43[C@@H]65)C2)C1 | 46.5% | –
